# The list is not random: actives were taken first. Their share in the collection is about 3.7%.
# NLRP3 yeast inh: NALP3 inflammasome inhibitors in reconstituted yeast, primary screen, luminescence, uHTS. AID 2825, 2010. 330,000 compounds, 0.39% hits. Yeast reconstituted NLRP3/ASC/caspase-1, beta-gal luminescence, 24 h. inhibition, % at 10 µM;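 active means inhibition of 50% or more; inactive means inhibition below 50%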;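 further: plate controls were induced DMSO wells for no effect and uninduced yeast grown without galactose for full effect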
# tim10-1 inh: growth inhibitors of tim10-1 mutant yeast, primary screen, luminescence, uHTS; 330,000 compounds, 2.2% hits; inhibition, % at 20 µM; S. cerevisiae tim10-1 ts strain growth, BacTiter-Glo, 24 h;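 active means inhibition of at least 40%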;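 further: mutant grown at 25 °C; 0% = DMSO wells with yeast and 100% = wells holding no yeast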
# PfHsp90 set2: growth inhibition of PfHsp90-expressing yeast, primary screen, antimalarial PfHsp90 inhibitor project, S. cerevisiae, BacTiter-Glo luminescence, single point, set 2; BacTiter-Glo ATP, 48 h; yeast lacking PDR1 and PDR3 efflux regulators; inhibition, % at 9.4 µM; 310,000 compounds, 0.32% hits;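 active means every replicate shows inhibition above about 80%, whatever the replicate mean, limit read from the data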;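 further: 0% = DMSO neutral controls and 100% = 20 µM radicicol positive controls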
# tim23-1 inh: growth inhibitors of tim23-1 mutant yeast, primary screen, luminescence, uHTS; S. cerevisiae tim23-1 growth, BacTiter-Glo luminescence, 24 h; inhibition, % at 20 µM; 330,000 compounds, 1.3% hits; AID 463212, 2010;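 active means growth inhibition of the mutant yeast at or above 50%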;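 further: temperature-sensitive mutant grown at 25 °C; plate controls were DMSO-treated mutant yeast for no effect and medium wells lacking yeast for full effect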
# TIM10 inh: growth inhibitors of isogenic TIM10 control yeast, primary screen, counter-screen for tim10-1 yeast inhibitor project, luminescence, uHTS; S. cerevisiae TIM10 strain growth, BacTiter-Glo luminescence, 24 h; inhibition, % at 10 µM; 330,000 compounds, 1.4% hits; AID 463195, 2010;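 active means inhibition of 40% or more at the single tested concentration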;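 further: wild-type TIM10 isogenic control strain grown at permissive 25 °C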
# tim10-1 conf: growth inhibitors of tim10-1 mutant yeast, confirmation, single concentration, luminescence, S. cerevisiae; 7,400 compounds, 56% hits; AID 463213, 2010; S. cerevisiae tim10-1 ts strain growth, BacTiter-Glo, 24 h; shares compounds with tim10-1 inh; inhibition, % at 20 µM;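 active means inhibition of yeast growth at or above a set limit in either of two repeat tests at 20 µM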;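 further: tim10-1 mutant grown at permissive 25 °C to find synthetic lethal compounds; 0% = DMSO yeast wells and 100% = medium wells without yeast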
# tim10 confirm: growth inhibitors of wild-type TIM10 yeast, confirmation, counter-screen for tim10-1 synthetic lethality project, single concentration, luminescence, S. cerevisiae; shares compounds with TIM10 inh; S. cerevisiae tim10 strain growth, BacTiter-Glo luminescence, 24 h; inhibition, % at 10 µM; 4,600 compounds, 63% hits; AID 463215, 2010;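 active means inhibition of yeast growth at or above a set limit in either of two replicates at 10 µM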;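 further: this counterscreen used the strain with wild-type TIM10; 0% = yeast with DMSO and 100% = medium wells lacking yeast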
# The depositor's hits bear a star; / = no result given.
SMILES,NLRP3 yeast inh,tim10-1 inh,PfHsp90 set2,tim23-1 inh,TIM10 inh,tim10-1 conf,tim10 confirm
Cc1ccc(Nc2nnc(SCC(=O)c3ccc(Br)s3)s2)c(C)c1,26.5,43.4*,-18.6,38.0,46.1*,34.3*,-7.3
NC(=S)Nc1ccc(Cl)c(Cl)c1,13.6,11.1,18.5,7.5,14.3,/,/
COc1cc(C2CC(=O)Oc3cc(C)c(Br)c(C)c32)cc(OC)c1OC (centres undefined),/,9.2,4.8,29.4,-13.2,/,/
Cn1c(=O)n(Cc2ccccc2)c(=O)c2c1nc1n2CCCN1CCc1ccccc1,-4.1,43.5*,51.7,42.0,47.0*,40.9*,34.1*
CCCCC1CCC(C(=O)OC(C)C(=O)Nc2ccc(NC(C)=O)cc2)CC1 (centres undefined),8.4,23.4,-23.1,20.9,7.6,/,/
COc1ccc(CCC(=O)Nc2cc(S(C)(=O)=O)ccc2Cl)cc1,5.2,0.3,/,1.1,-12.6,/,/
CCOC(=O)C1(S(=O)(=O)c2ccc(Cl)cc2)CCN(Cc2ccc(Cl)cc2)CC1,4.0,47.7*,0.2,49.3,42.4*,27.9,34.2*
Cc1nn(-c2ccccc2)c(C)c1/C=N/n1c(-c2ccc(C(C)(C)C)cc2)n[nH]c1=S,16.7,47.0*,-15.3,45.7,44.1*,32.9*,43.5*
C#CCOCCOCCOCCNc1nc(N2CCN(C(=O)CCCCCCCCCCNC(=O)Cn3cc(C[C@@H](C)O)nn3)CC2)nc(N2CCN(C(=O)CCCCCCCCCCNC(=O)Cn3cc(C[C@@H](C)O)nn3)CC2)n1,11.4,4.3,-2.8,6.0,-5.1,/,/
NC(=O)c1ccsc1NC(=O)c1ccc2c(c1)CCCC2,29.8,46.0*,9.2,49.8,56.0*,19.9,37.0*
CCCOc1ccc(C(=O)C(c2ccccc2)N2CCOCC2)cc1 (centres undefined),11.0,-1.7,1.5,-8.9,-17.9,/,/
CC(C)Nc1nnc(Sc2ccc(Cl)cc2[N+](=O)[O-])s1,28.6,79.4*,43.9,47.7,69.1*,72.2*,7.8
O=C(NN1C(=O)/C(=C/c2cccnc2)SC1=S)C(c1ccccc1)c1ccccc1,20.1,49.4*,/,40.9,41.5*,41.2*,21.1
CSCCC(NC(=O)c1ccc(Cl)c([N+](=O)[O-])c1)C(=O)N1CCN(C/C=C/c2ccccc2)CC1 (centres undefined),26.9,-53.9,/,-36.2,-71.1,/,/
Cc1ccc(CNC(=O)CCn2cc(-c3ccc(C)cc3)nc2CCN)cc1,17.4,-3.2,-14.9,-2.9,-0.7,/,/
O=C(NC1CCCC1)c1cccc(Oc2ccccc2)c1,32.3,45.8*,-14.4,38.5,42.0*,26.1,32.2*
Cc1cc(=O)oc2c(C(=O)/C=C/c3ccccc3)c(O)ccc12,28.7,26.9,30.8,13.4,-6.9,/,/
COc1ccc2nc3oc(C(=O)NC4CCN(Cc5ccccc5)CC4)cc3cc2c1,41.8,51.6*,6.1,34.0,74.3*,50.0*,43.8*
O/N=C/c1ccccc1Oc1ccc(Cl)cc1,-15.2,-64.6,3.3,11.1,-26.2,/,/
O=C(c1ccc(-c2ccc([N+](=O)[O-])cc2)o1)N1CCCC(C(F)(F)F)C1 (centres undefined),19.0,64.0*,/,43.9,42.6*,55.5*,47.6*
CC(C)(C)OC(=O)CN1C(=O)S/C(=C\c2ccc(-c3cccc(C(=O)O)c3)o2)C1=O,-1.9,5.3,/,14.9,0.9,/,/
CCOc1ccc(/C=N/n2c(SC)nnc2-c2ccccc2)cc1OCC,-1.5,14.0,-16.3,19.2,43.2*,/,21.0
CCCCc1c(C)nc2ccccc2c1SCCC(=O)O,24.2,-13.7,-5.6,8.5,-12.4,/,/
COc1ccccc1NS(=O)(=O)c1ccc2oc(=O)ccc2c1,3.7,42.8*,-43.3,30.0,46.5*,20.7,44.4*
O=C(N/N=C/c1ccccn1)c1cc([N+](=O)[O-])cc([N+](=O)[O-])c1,12.4,42.3*,9.7,20.0,48.4*,11.1,7.9
SMILES,NLRP3 yeast inh,tim10-1 inh,PfHsp90 set2,tim23-1 inh,TIM10 inh,tim10-1 conf,tim10 confirm
C(=N/Nc1nccs1)/c1cccnc1,-8.0,16.1,-7.5,16.7,-3.5,/,/
COc1ccc2cc3cc(C(=O)NCCCN4CCOCC4)oc3nc2c1,-5.4,58.0*,24.1,45.3,78.8*,66.6*,80.8*
Cc1cc(Cl)ccc1OCCNC(=S)NC(=O)c1cccnc1,6.3,1.5,18.0,-11.8,-9.3,/,/
O=C(NC(=S)Nc1ccccc1O)c1cncc(Br)c1,7.9,25.9,-49.6,11.4,23.7,/,/
Cc1ccc(C(=O)C(C)OC(=O)C2CCN(c3ccc(C(F)(F)F)cn3)CC2)cc1 (centres undefined),17.7,16.4,/,3.6,-1.3,/,/
CN1CCN(c2oc(-c3ccccc3)nc2S(=O)(=O)c2ccc(Br)cc2)CC1,24.5,24.7,-7.1,20.2,9.3,/,/
O=C(Nc1nnc(C2CC2)o1)c1ccc(S(=O)(=O)N2CCCCC2)cc1,5.2,24.3,6.3,19.7,8.9,/,/
Cc1ccnn2cc3c(=O)n(C)c(=O)n(C)c3c12,5.6,53.2*,/,41.1,72.2*,50.5*,-9.2
Cc1ccc(SCc2[nH]nc3c2C(C(C)C)C(C#N)=C(N)O3)cc1 (centres undefined),-5.7,36.6,-7.4,12.8,0.1,/,/
CCN1C(=O)[C@H]2[C@H]3CN=C(SC)N3[C@@](C)(C(=O)OC)[C@H]2C1=O,/,/,-6.4,/,/,/,/
CCCCc1ccc(NC(=S)NCc2cccs2)cc1,44.9,46.2*,/,40.1,40.4*,42.6*,34.6*
CC(C)CC(=O)NC(=S)Nc1ccc(Cl)cn1,37.3,43.0*,39.7,49.7,46.8*,37.5*,40.1*
COc1ccc(/C=C/C(=O)C23CC4CC(CC(C4)C2)C3)cc1CN1CCOCC1,21.4,46.1*,12.0,37.6,46.5*,37.5*,35.7*
COc1cccc(-c2nn(C)c3sc(C(=O)N4CCN(c5ccccn5)CC4)cc23)c1,17.1,43.1*,-105.9,30.2,41.2*,32.2*,-16.5
COC(=O)C(CC(=O)c1ccc(Br)cc1)n1nc(C)cc1C (centres undefined),-6.5,-5.0,9.4,14.3,-5.6,/,/
Cc1ccc(Sc2nc(-c3ccccc3)nnc2C(F)(F)F)cc1,0.0,40.0*,9.3,28.0,41.5*,38.2*,2.9
CC(C(=O)NC1CCCCC1)N1CCN(S(=O)(=O)c2cccs2)CC1 (centres undefined),-5.5,0.3,5.5,4.8,5.6,/,/
Cc1nccn1-c1cc(C(C)(C)C)nc2c(-c3ccccc3)cnn12,25.5,50.4*,-2.4,49.9,53.8*,48.1*,54.7*
O=S(=O)(c1ccc(Br)c2nsnc12)N1CCOCC1,-3.9,-8.0,-3.3,6.2,0.5,/,/
